# Only some compounds are listed: those with a hit (about 4% of all), similar ones and a draw of the others.
# Peg3 prom inh = inhibitors of Peg3 promoter. HeLa PEG-Prom luciferase reporter, luminescence, overnight. inhibition, % at 20 µM. 1.7% of 360,000 active. AID 588405;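 active = inhibition of at least 50% at 20 µM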
# KKLEB cytotox = counter-screen for CF NF-kB inhibitors: cytotoxicity; activity change (cytotoxicity), % at 5 µM; KKLEB CF airway cells viability, ATPlite luminescence, overnight; stronger effect = lower value; cells stimulated with P. aeruginosa culture filtrate; 0.36% of 360,000 active;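 active = corrected activity change at or below -50% at 5 µM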
# HIF-2a block = blocks HIF-2a reporter activity; 786-0 RCC cells HIF-2a reporter, luciferase luminescence, overnight; inhibition, % at 18.8 µM; 0.72% of 360,000 active;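 active = inhibition of the luminescence signal of 40% or more relative to plate controls, in a single-dose primary screen at 18.75 µM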
# TWEAK Fn14 block = TWEAK-Fn14 signaling inhibition; TWEAK-stimulated Fn14 reporter cells, luciferase luminescence, 8 h; inhibition, % at 10 µM; 2% of 360,000 active; AID 1159606; in the data active = inhibition above about 50%
# TROY NFkB inh = inhibitors of TROY-dependent NF-kB signaling. 0.98% of 360,000 active. Q293 LMP1-TROYcd NF-kB luciferase reporter, 4 h. inhibition, % at 10 µM;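 active = compounds whose plate-normalised and pattern-corrected inhibition of the luciferase reporter signal at the single screening dose is 50% or more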
# CF NFkB inh = inhibitors of cystic fibrosis induced NF-kB; KKLEB NF-kB-GFP reporter, PAF-induced, GFP fluorescence overnight; inhibition, % at 5 µM; 0.86% of 360,000 active;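 active = at least 50% inhibition at 5 µM, scaled per plate between neutral and stimulator controls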;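 note: PAF is a Pseudomonas aeruginosa culture filtrate used as stimulus; plate controls were PAF-stimulated DMSO wells for no effect and unstimulated DMSO wells for full effect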
# * hit, by the source's call; · = not tested or not shown.
SMILES,Peg3 prom inh,KKLEB cytotox,HIF-2a block,TWEAK Fn14 block,TROY NFkB inh,CF NFkB inh
O=[N+]([O-])c1ccc(-[n+]2nc(-c3ccccc3)nn2-c2ccccc2)cc1,42,-53*,15,14,-51,42
COc1ccc(N(C(=O)c2cccnc2)S(=O)(=O)c2ccc3c4c(cccc24)C(=O)N3C)cc1,27,-12,25,64*,47,29
CCc1ccc(/C(C)=N/NC(=O)CNC(=O)/C=C/c2ccco2)cc1,-4,-1,14,66*,1,-18
Cc1nc2c(C#N)c(C)[nH]n2c(=O)c1Cc1ccccc1,13,-2,-7,64*,31,8
Cc1ccc(C2N(c3cccc(Cl)c3)C(=O)C3CCCN32)o1 (configuration not stated),-6,6,-1,3,-4,-10
COc1ccc(/C=C/c2nnc(NC(=O)C(C)(C)C)s2)cc1,-58,-8,-71,-11,-3,16
O=C(N/N=C\c1cn(-c2ccccc2)nc1-c1ccccc1)c1ccc(Br)o1,-26,-3,-85,55*,25,-4
Cc1ccccc1C1NC(=O)c2ccccc2O1 (configuration not stated),-5,9,17,88*,-8,5
CS(=O)(=O)Nc1ccccc1NS(C)(=O)=O,8,-11,10,0,-10,6
O=S(=O)(Nc1ccc(Br)cc1)c1cccc2nonc12,19,-17,19,24,-24,-5
O=C(CCCn1c(=S)[nH]c2cc3c(cc2c1=O)OCO3)N1CCN(c2ccc(Cl)cc2)CC1,25,-1,25,17,58*,20
COc1ccc(-c2cccc(NC(=O)c3ccco3)c2)nn1,16,-21,-5,4,-9,0
CCN(CC)C(=O)[C@H]1C[C@H](CC(=O)NCCCN(C)C)C(=O)N2CCc3c([nH]c4cc(-c5ccco5)ccc34)[C@]12C,22,-1,-32,17,-5,6
COc1ccc(-c2csc(NC(=O)CSc3nc4ccccc4c(=O)[nH]3)n2)cc1,-11,-33,-38,-37,41,71*
CC1(C(=O)OCC(=O)Nc2nc(-c3ccc(F)c(F)c3)cs2)CC1(Cl)Cl (configuration not stated),-45,-5,-88,72*,82*,-20
COc1ccc(-c2csc(N3C(=O)C4C5c6ccccc6C(c6ccccc65)[C@@H]4C3=O)n2)cc1 (some centres not stated),14,2,12,7,-12,17
O=C(CSc1nnc(NC(=O)C2CC2)s1)NCc1cccs1,9,2,13,-4,4,3
C/C(=N\Nc1ncc(Cl)cc1Cl)c1ccccn1,71*,-59*,7,92*,0,23
CN(C)CCCN(Cc1cc2cc3c(cc2[nH]c1=O)OCO3)C(=S)Nc1cccc(Cl)c1,-56,12,-102,28,51*,7
N#C/C(=C/c1ccc(CNS(=O)(=O)c2ccccc2)o1)C(N)=O,-9,2,7,69*,-6,10
COc1ccc(/C=C/c2c(-c3ccc(OC)cc3)oc3ccc(-c4ccc(OC)cc4)cc23)cc1,21,-2,-12,-1,0,-3
Cn1c(=O)c2c(SCc3ccccc3)nc(C3CC3)nc2n(C)c1=O,-14,-10,-31,-14,-33,-10
Cc1cccc(C)c1NC(=O)C1NC(=O)CC1c1ccccc1 (configuration not stated),-7,-4,0,3,-21,7
CCN(CC)c1ccc(S(=O)(=O)N2CCOCC2)cc1NC(=O)COC(=O)/C=C/c1ccc(O)c(OC)c1,7,6,0,6,3,27
O=C(Nc1ccccc1C(F)(F)F)N1CCC(n2c(=O)[nH]c3ccccc32)CC1,17,-7,19,3,·,8
Cc1cc(C(=O)COc2ccccc2C(N)=O)c(C)n1CC1CCCO1 (configuration not stated),-52,-17,-75,15,4,-6
COc1ccc(C(=O)C(CN2CCOCC2)c2ccccc2)cc1 (configuration not stated),98*,-61*,-20,37,5,54*
COc1cc(C(=O)Nc2ccc3c(c2)OCO3)ccc1-n1cnnn1,2,1,-1,5,-3,-33
Cc1ccsc1/C=C1\CCc2ccccc2C1=O,-114,-48,-148,82*,35,-24

# Bioassay records (PubChem BioAssay)
